# Data published in PubChem BioAssay (Tox21).
# “And” between values parts separate entries of the source, which are not always exact repeats. Identical values can stand only once. Results filed as inconclusive are left out. Entries that show only a call come without a potency. Some compounds were tested as several samples or in several runs, with calls that do not always agree. The source made the active and inactive calls. Unless noted, calls come from the whole dose curve.
# How the values were obtained:
# [1] = Nuclear factor erythroid 2-related factor 2/antioxidant responsive element (Nrf2/ARE) small molecule agonists: qHTS cell viability counter screen in human keratinocytes (AID 1919968; active = well fitted cell-killing curve with a large enough effect in the repeat runs; note: nearly all actives have a fitted effect of over 55% in size; note: potency is the fitted concentration of half-maximal effect)
# Method in brief: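 Measured as CellTiter-Fluor fluorescence, this readout tracks cytotoxicity in the same wells as the ARE-luciferase screen. HaCaT reporter cells (1,500/well) received compounds after a 5 h pre-incubation and were exposed for 23 h.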
# [2] = Nuclear factor erythroid 2-related factor 2/antioxidant responsive element (Nrf2/ARE) small molecule agonists: luciferase reporter gene qHTS assay in human keratinocytes (AID 1919969); note: nearly all actives have a fitted effect of over 35% in size; note: potency is the fitted concentration of half-maximal effect
# [3] = G protein-coupled receptor (GPCR) small molecule agonists, calcium flux assay: HEK293 wild type cell line counter screen (AID 1920065)
# Method in brief: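 Readout: fluorescence at 480 nm excitation/540 nm emission, sampled at 1 s intervals for 3 min. Cells had been cultured 18 h, then dye-loaded 1 h at 37 C before compound or ATP addition.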
# [4] = p53 small molecule agonists, cell-based qHTS assay with human liver microsomes (AID 1963577);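 note: p53 response element beta-lactamase reporter cells with liver microsomes plus NADPH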
# Method in brief: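 16 h, 37 C exposure of p53RE-bla cells to compounds with human liver microsomes and NADPH (0.5 mg/mL final each); detection via LiveBLAzer mixture, 2 h dark at room temperature.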
# [5] = p53 small molecule agonists, cell-based qHTS assay with rat liver microsomes (AID 1963578)
# Method in brief: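 With rat liver microsomes and NADPH present (0.5 mg/mL final each), p53RE-bla cells are treated with compound for 16 h at 37 C. LiveBLAzer detection mixture is then applied for 2 h at room temperature in the dark.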
# [6] = p53 small molecule agonists, cell-based qHTS assay with human liver microsomes: qHTS cell viability counter screen (AID 1963579); note: nearly all actives have a fitted effect of over 45% in size
# Method in brief: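 In this multiplexed counter screen, the reporter plates were subsequently treated with CellTiter-Glo so that cell viability, reflected by luminescence, could be recorded for p53RE-bla cells dosed 16 h with compounds under microsomal activation (HLM and NADPH).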
# [7] = p53 small molecule agonists, cell-based qHTS assay with rat liver microsomes: qHTS cell viability counter screen (AID 1963580); note: nearly all actives have a fitted effect of over 45% in size
# Method in brief: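 HCT-116 p53RE-bla, 4,000 cells/well, 5 h pre-incubation; cpd + rat liver microsomes 0.5 mg/mL + NADPH 0.5 mg/mL (final); 16 h, 37 C; CellTiter-Glo, 30 min RT; luminescence.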
# [8] = p53 small molecule agonists, cell-based qHTS assay: qHTS cell viability counter screen (AID 1963581); note: nearly all actives have a fitted effect of over 45% in size
# Method in brief: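 In the same plates used for the p53 bla reporter, HCT-116 cells given compounds for 16 h at 37 C received CellTiter-Glo; luminescence was recorded 30 min later at room temperature.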
# [9] = p53 small molecule agonists, cell-based qHTS assay (AID 1963582; active = well fitted activation curve with a large enough effect in the signal ratio in the repeat runs, not every such curve was filed as active; the % refers to the signal ratio)
# Method in brief: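 Compounds are pin-transferred in DMSO onto p53RE-bla cells and incubated 16 h at 37 C. The B/G FRET beta-lactamase substrate is then applied for 2 h at RT and fluorescence recorded.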
# [10] = target: 5-hydroxytryptamine receptor 2A (Homo sapiens) (UniProt P28223); experiment: 5-hydroxytryptamine receptor 2A (HTR2A) small molecule antagonists, cell-based qHTS assay (AID 1963586); note: nearly all actives have a fitted effect of over 45% in size
# Method in brief: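 Antagonist-mode intracellular calcium assay: DOI (4 nM) added after 5 min compound pre-incubation at room temperature to dye-loaded HTR2A-CHO cells. Fluorescence followed for 3 min, sampled every second.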
# [11] = target: 5-hydroxytryptamine receptor 2A (Homo sapiens) (UniProt P28223); experiment: 5-hydroxytryptamine receptor 2A (HTR2A) small molecule agonists, cell-based qHTS assay (AID 1963587); note: nearly all actives have a fitted effect of over 30% in size; note: potency is the fitted concentration of half-maximal effect
# Method in brief: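 Kinetic calcium-flux fluorescence (2 min, 1 sec intervals) after compound addition in agonist mode. HTR2A-CHO cells were cultured 18 h, then dye-loaded 1 h at 37 C.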
# [12] = target: Muscarinic acetylcholine receptor M1 (Homo sapiens) (UniProt P11229); experiment: Cholinergic receptor muscarinic 1 (CHRM1) small molecule antagonists, cell-based qHTS assay (AID 1963588); note: nearly all actives have a fitted effect of over 40% in size
# Method in brief: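 CHRM1-CHO calcium-flux assay, antagonist mode. Cells were seeded 18 h, dye-loaded 1 h at 37 C and given compound for 5 min at RT, then acetylcholine was added at 50nM. FDSS fluorescence was read 3 min; 15 concentrations, three runs.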
# [13] = target: Muscarinic acetylcholine receptor M1 (Homo sapiens) (UniProt P11229); experiment: Cholinergic receptor muscarinic 1 (CHRM1) small molecule agonists, cell-based qHTS assay (AID 1963589); note: nearly all actives have a fitted effect of over 35% in size; note: potency is the fitted concentration of half-maximal effect
# Method in brief: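 Each compound was tested at 15 concentrations across three independent runs on dye-loaded CHO cells stably expressing human CHRM1, reading intracellular calcium fluorescence kinetically at 1 sec intervals.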
# [14] = cAMP Responsive Elements (CRE) small molecule agonists, cell-based qHTS assay (AID 1963590)
# Method in brief: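 Cell line: CRE-bla HEK 293T; medium DMEM/10% dialyzed FBS/0.1 mM NEAA/1 mM pyruvate/25 mM HEPES; 3 h compound exposure; beta-lactamase FRET readout after 2 h substrate loading at RT.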
# [15] = cAMP Responsive Elements (CRE) small molecule antagonists, cell-based qHTS assay (AID 1963591; active = well fitted inhibition curve with a large enough effect in the signal ratio in the repeat runs, not every such curve was filed as active; the % refers to the signal ratio)
# Method in brief: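 Inhibition of NKH477-driven (0.25 uM final) CRE-beta-lactamase signal in HEK293T cells, 3 h compound exposure at 37 °C, detected by FRET substrate fluorescence.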
# [16] = target: Beta-2 adrenergic receptor (Homo sapiens) (UniProt P07550); experiment: Adrenergic beta2 receptor (ADRB2) small molecule antagonists, cell-based qHTS assay (AID 1963592); note: series mostly up to about 92 µM; nearly all actives have a fitted effect of over 50% in size
# Method in brief: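 Cells (CHO, stable ADRB2 overexpression) incubated 18-20hr at 37C; compounds added from DMSO; agonist mix (1nM isoproterenol, 100uM IBMX, 25uM Ro-20-1724) added; 0.5hr RT; d2-cAMP and anti-cAMP-cryptate added; 1hr RT; 665/615 nm read.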
# [17] = target: Beta-2 adrenergic receptor (Homo sapiens) (UniProt P07550); experiment: Adrenergic beta2 receptor (ADRB2) small molecule agonists, cell-based qHTS assay (AID 1963593);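 note: CHO cells stably overexpressing human ADRB2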
# Method in brief: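 CHO cells stably over-expressing ADRB2 were plated overnight at 37C, then dosed with compounds plus a stimulation mix containing 100uM IBMX and 25uM Ro-20-1724 for 0.5hr at room temperature. cAMP was measured by HTRF competition, 1hr.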
# [18] = target: D(2) dopamine receptor (Homo sapiens) (UniProt P14416); experiment: Dopamine D2 receptor (DRD2) small molecule antagonists, cell-based qHTS assay (AID 1963595; active = well fitted inhibition curve with a large enough effect in the signal ratio in the repeat runs, with a control signal flat; the % refers to the signal ratio)
# Method in brief: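 Human DRD2 antagonist qHTS measuring cAMP by HTRF. The cells are exposed to compound for 10 min, then to NKH477 (200 nM) and quinpirole (12 nM) for 30 min at RT, with Ro20-1724 (0.1 mM) present throughout.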
# [19] = target: D(2) dopamine receptor (Homo sapiens) (UniProt P14416); experiment: Dopamine D2 receptor (DRD2) small molecule agonists, cell-based qHTS assay (AID 1963594); note: nearly all actives have a fitted effect of over 35% in size
# Method in brief: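 cAMP accumulation in DRD2-HEK293 cells measured by HTRF after 1 h detection; compounds added 10 min before NKH477 (200nM […]) forskolin-analogue stimulation, 30 min at room temperature, with Ro20-1724 present at 0.1 mM final.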
# [20] = target: Gonadotropin-releasing hormone receptor (Homo sapiens) (UniProt P30968); experiment: Human gonadotropin-releasing hormone receptor (GnRHR) small molecule agonists, calcium flux assay in GnRHR-HEK293 cells (AID 1920063); note: nearly all actives have a fitted effect of over 35% in size
# Method in brief: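 Fluorescence kinetics (480 nm excitation, 540 nm emission; 3 min, 1 s steps) report calcium mobilisation in human GnRHR-HEK293 cells in agonist mode. Dye incubation: 1 h, 37 C.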
# Sequence of Gonadotropin-releasing hormone receptor (Homo sapiens) (P30968 whole entry, looked up): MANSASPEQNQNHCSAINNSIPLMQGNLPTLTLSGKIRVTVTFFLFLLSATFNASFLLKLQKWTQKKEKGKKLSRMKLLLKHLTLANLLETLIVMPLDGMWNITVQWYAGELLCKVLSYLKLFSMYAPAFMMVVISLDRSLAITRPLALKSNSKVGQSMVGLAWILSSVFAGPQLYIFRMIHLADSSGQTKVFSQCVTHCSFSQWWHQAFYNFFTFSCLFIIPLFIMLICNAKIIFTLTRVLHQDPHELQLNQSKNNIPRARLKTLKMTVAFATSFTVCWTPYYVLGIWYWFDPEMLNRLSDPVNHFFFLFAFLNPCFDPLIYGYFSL
# Sequence of Muscarinic acetylcholine receptor M1 (Homo sapiens) (P11229 whole entry, looked up): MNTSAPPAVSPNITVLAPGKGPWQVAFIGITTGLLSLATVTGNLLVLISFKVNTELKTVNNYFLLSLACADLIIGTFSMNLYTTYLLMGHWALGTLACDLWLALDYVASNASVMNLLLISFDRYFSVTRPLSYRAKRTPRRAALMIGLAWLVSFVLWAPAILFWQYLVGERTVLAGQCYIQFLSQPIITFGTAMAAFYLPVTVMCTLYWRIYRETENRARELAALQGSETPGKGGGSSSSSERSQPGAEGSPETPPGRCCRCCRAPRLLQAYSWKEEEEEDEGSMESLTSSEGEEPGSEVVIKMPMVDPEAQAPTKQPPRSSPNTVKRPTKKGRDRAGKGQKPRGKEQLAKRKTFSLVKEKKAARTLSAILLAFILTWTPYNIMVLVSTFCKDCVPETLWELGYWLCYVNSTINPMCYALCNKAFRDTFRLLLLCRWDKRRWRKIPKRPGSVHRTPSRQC
# Sequence of D(2) dopamine receptor (Homo sapiens) (P14416 whole entry, looked up): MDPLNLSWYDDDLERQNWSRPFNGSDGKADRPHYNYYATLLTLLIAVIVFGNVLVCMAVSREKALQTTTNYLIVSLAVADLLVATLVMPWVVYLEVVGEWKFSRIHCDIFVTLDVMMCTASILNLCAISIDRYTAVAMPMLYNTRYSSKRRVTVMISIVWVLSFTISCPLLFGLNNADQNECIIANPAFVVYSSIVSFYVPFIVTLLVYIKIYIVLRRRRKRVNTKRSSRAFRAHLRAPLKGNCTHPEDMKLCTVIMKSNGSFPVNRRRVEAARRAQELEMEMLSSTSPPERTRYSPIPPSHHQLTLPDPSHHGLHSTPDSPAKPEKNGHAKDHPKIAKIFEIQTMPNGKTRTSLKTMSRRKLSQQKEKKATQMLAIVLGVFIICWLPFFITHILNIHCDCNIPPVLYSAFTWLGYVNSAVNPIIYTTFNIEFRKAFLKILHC
# Sequence of Beta-2 adrenergic receptor (Homo sapiens) (P07550 whole entry, looked up): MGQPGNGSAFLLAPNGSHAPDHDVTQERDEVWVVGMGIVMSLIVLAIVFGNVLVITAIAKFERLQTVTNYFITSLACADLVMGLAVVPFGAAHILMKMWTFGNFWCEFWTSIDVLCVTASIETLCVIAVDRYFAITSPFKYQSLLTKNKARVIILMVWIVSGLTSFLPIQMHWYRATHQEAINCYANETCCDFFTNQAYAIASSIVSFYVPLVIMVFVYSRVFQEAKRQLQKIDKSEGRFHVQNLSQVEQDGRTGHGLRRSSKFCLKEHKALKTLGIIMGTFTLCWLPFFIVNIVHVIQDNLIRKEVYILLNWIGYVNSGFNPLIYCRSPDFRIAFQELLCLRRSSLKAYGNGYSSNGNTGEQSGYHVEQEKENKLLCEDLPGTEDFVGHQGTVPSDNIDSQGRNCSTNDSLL
# Sequence of 5-hydroxytryptamine receptor 2A (Homo sapiens) (P28223 whole entry, looked up): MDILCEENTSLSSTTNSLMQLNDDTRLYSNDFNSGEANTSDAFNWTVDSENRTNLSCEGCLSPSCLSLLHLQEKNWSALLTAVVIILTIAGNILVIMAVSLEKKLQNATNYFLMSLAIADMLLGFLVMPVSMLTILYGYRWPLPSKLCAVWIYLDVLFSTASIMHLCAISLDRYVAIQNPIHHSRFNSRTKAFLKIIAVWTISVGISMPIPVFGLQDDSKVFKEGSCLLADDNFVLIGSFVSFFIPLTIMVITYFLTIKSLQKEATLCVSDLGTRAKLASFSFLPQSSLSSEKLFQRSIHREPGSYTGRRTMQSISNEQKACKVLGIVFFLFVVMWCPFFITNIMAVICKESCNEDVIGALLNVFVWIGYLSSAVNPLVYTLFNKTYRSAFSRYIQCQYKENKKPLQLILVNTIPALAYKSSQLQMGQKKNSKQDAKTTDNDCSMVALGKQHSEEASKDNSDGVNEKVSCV
SMILES,Potency [1],Potency [2],Potency [3],Potency [4],Potency [5],Potency [6],Potency [7],Potency [8],Potency [9],Potency [10],Potency [11],Potency [12],Potency [13],Potency [14],Potency [15],Potency [16],Potency [17],Potency [18],Potency [19],Potency [20]
ClC(Cl)=C(c1ccc(Cl)cc1)c1ccc(Cl)cc1,39.5 µM (active),inactive,inactive,inactive,inactive,inactive,inactive,inactive,inactive,inactive,inactive,inactive,inactive,inactive,inactive,inactive,inactive,inactive,,
O=[N+]([O-])c1c(Cl)c(Cl)c(Cl)c(Cl)c1Cl,inactive,27.2 µM (active) and 54.5 µM (active),inactive,inactive,inactive,,inactive,inactive,inactive,inactive,inactive,inactive,inactive,,inactive,inactive,,,inactive,
Cc1ncc2n1-c1ccc(Cl)cc1C(c1ccccc1F)=NC2,inactive,inactive,inactive,inactive,inactive,inactive,inactive,inactive,inactive,inactive,inactive,,inactive,inactive,inactive,inactive,,inactive,inactive,
COCCl,inactive,inactive,inactive,inactive,inactive,inactive,inactive,inactive,inactive,inactive,22.7 µM (active) and inactive,inactive,50.9 µM (active) and inactive,inactive,inactive,inactive,inactive,inactive,inactive,
CCCCC(C#N)(Cn1cncn1)c1ccc(Cl)cc1 (configuration not stated),inactive,,inactive,inactive,inactive,inactive,inactive,inactive,inactive,inactive,inactive,inactive,inactive,,inactive,inactive,inactive,inactive,,inactive
O=NN1CCCCCCC1,inactive,,inactive,inactive,inactive,inactive,inactive,inactive,inactive,inactive,,inactive,inactive,,inactive,inactive,inactive,inactive,inactive,inactive
ClC1(Cl)C2(Cl)C3(Cl)C4(Cl)C(Cl)(Cl)C5(Cl)C3(Cl)C1(Cl)C5(Cl)C24Cl (configuration not stated),inactive,,inactive,inactive,inactive,inactive,inactive,inactive,,,inactive,inactive,inactive,inactive,inactive,,,,inactive,inactive
CC(NC(C)(C)C)C(=O)c1cccc(Cl)c1 (configuration not stated),inactive,,inactive,inactive,inactive,inactive,inactive,inactive,inactive,,,,,inactive,inactive,inactive,,inactive,inactive,inactive
Nc1ccccc1,inactive,,inactive,inactive,inactive,inactive,inactive,inactive,inactive,inactive,inactive,,inactive,inactive,inactive,inactive,inactive,inactive,inactive,inactive
CCC1(CC)C(=O)C=CNC1=O,inactive,,inactive,inactive,inactive,inactive,inactive,inactive,inactive,inactive,inactive,inactive,inactive,inactive,inactive,inactive,inactive,inactive,inactive,inactive
Clc1ccc(C(Cl)(Cl)Cl)cn1,inactive,,inactive,inactive,inactive,inactive,inactive,inactive,inactive,inactive,inactive,inactive,,inactive,inactive,inactive,inactive,inactive,inactive,inactive
S=C1NCCN1,inactive,,inactive,inactive,inactive,inactive,inactive,inactive,inactive,inactive,inactive,inactive,inactive,inactive,inactive,inactive,,inactive,inactive,inactive
Nc1ccc(-c2ccccc2)cc1,inactive,,inactive,inactive,inactive,inactive,inactive,inactive,inactive,inactive,inactive,inactive,inactive,inactive,inactive,inactive,,inactive,inactive,inactive
S=c1[nH]c2ccccc2[nH]1,inactive,,inactive,inactive,inactive,inactive,inactive,inactive,inactive,inactive,inactive,inactive,inactive,inactive,,inactive,,inactive,inactive,inactive
CCC[CH2][Sn]([Cl])([Cl])[Cl],inactive,,inactive,inactive,inactive,inactive,inactive,inactive,inactive,inactive,inactive,inactive,inactive,inactive,inactive,inactive,,inactive,inactive,inactive
